According to PubChem BioAssay (NCI):
This is part of a sample that, as a whole, favours compounds with a hit. Of some 83,000 tested, about 20% had one in any assay.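 Cell lines were cultured in 96-well plates, exposed to a single compound concentration, and assessed for percent growth 48 hours later.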 The source made the active and inactive calls. Rule for the calls: active = growth percent below 10; inactive = the rest.

Tests used:
Assay in all cases: NCI-60 one-dose screen, 48 h (100 = growth as untreated, 0 = no growth, -100 = all killed)
Details in all cases: 10 µM unless noted
HCT-15 colon = test system: HCT-15 colon
HT29 colon = test system: HT29 colon
SNB-75 CNS = test system: SNB-75 CNS
SNB-19 CNS = test system: SNB-19 CNS
U251 CNS = test system: U251 CNS
PC-3 prostate = test system: PC-3 prostate
SK-MEL-5 melanoma = test system: SK-MEL-5 melanoma
UACC-62 melanoma = test system: UACC-62 melanoma
LOX IMVI melanoma = test system: LOX IMVI melanoma
SK-MEL-28 melanoma = test system: SK-MEL-28 melanoma

Measured: growth

O=C(c1c[nH]c2ccccc12)c1n[nH]c(=S)n1-c1cccc(Br)c1
inactive: HCT-15 colon 40.9% | HT29 colon 96.2% | SNB-75 CNS 83.2% | SNB-19 CNS 93.8% | U251 CNS 97.3% | PC-3 prostate 87.8% | SK-MEL-5 melanoma 28% | UACC-62 melanoma 51.9% | LOX IMVI melanoma 93.2% | SK-MEL-28 melanoma 105%

CCc1ccc(CCC(=O)Nc2ncc(Cc3ccccc3)s2)o1
inactive: HCT-15 colon 20.2% | SNB-19 CNS 52.9% | U251 CNS 27.2% | PC-3 prostate 26.7% | SK-MEL-5 melanoma 42.8% | UACC-62 melanoma 23% | LOX IMVI melanoma 42.4% | SK-MEL-28 melanoma 56.4%
active: HT29 colon 9.07% | SNB-75 CNS 3.46%

CN(CCCNC(=O)CCOCCOCCOCCNC(=O)Cc1ccc2ccc3cccc4ccc1c2c34)CCCNc1cc(-c2ccc3ccccc3c2)nc2ccccc12
active: HCT-15 colon -77.5% | HT29 colon -87.6% | SNB-75 CNS -95.7% | SNB-19 CNS -95.1% | U251 CNS -70.7% | PC-3 prostate -93.6% | SK-MEL-5 melanoma -96% | UACC-62 melanoma -65.9% | LOX IMVI melanoma -43.7% | SK-MEL-28 melanoma -94%

Cc1cccc[n+]1C1c2ccccc2-c2ccccc21
inactive: HCT-15 colon 109% | HT29 colon 79.2% | SNB-75 CNS 94.1% | SNB-19 CNS 89.7% | U251 CNS 83.1% | PC-3 prostate 67.6% | SK-MEL-5 melanoma 94.5% | UACC-62 melanoma 92.3% | LOX IMVI melanoma 97.8% | SK-MEL-28 melanoma 102%

COc1ccc2c(c1)/C(=N/c1n[nH]c(=S)s1)C(=O)N2
inactive: HCT-15 colon 104% | HT29 colon 105% | SNB-75 CNS 75.4% | SNB-19 CNS 99.1% | U251 CNS 93.8% | PC-3 prostate 91.2% | SK-MEL-5 melanoma 91.2% | UACC-62 melanoma 94.8% | LOX IMVI melanoma 95.8% | SK-MEL-28 melanoma 107%

Cc1ccc(S(=O)(=O)OCCCOS(=O)(=O)c2ccc(C)cc2)cc1
inactive: HCT-15 colon 106% | HT29 colon 102% | SNB-75 CNS 99.7% | SNB-19 CNS 97.9% | U251 CNS 96.4% | PC-3 prostate 89.3% | SK-MEL-5 melanoma 116% | UACC-62 melanoma 103% | LOX IMVI melanoma 108% | SK-MEL-28 melanoma 109%

O=C(O)COc1ccc(Cl)c(Cl)c1
inactive: HCT-15 colon 111% | HT29 colon 112% | SNB-75 CNS 107% | SNB-19 CNS 117% | U251 CNS 108% | PC-3 prostate 100% | SK-MEL-5 melanoma 105% | UACC-62 melanoma 104% | LOX IMVI melanoma 97.9% | SK-MEL-28 melanoma 116%

O=C(CCCCCCN1CC(=O)N2[C@H](c3ccc(Br)cc3)c3[nH]c4ccccc4c3C[C@@H]2C1=O)NO
inactive: HCT-15 colon 103% | HT29 colon 53% | SNB-75 CNS 31.9% | SNB-19 CNS 57.1% | U251 CNS 42.6% | PC-3 prostate 39.1% | SK-MEL-5 melanoma 26% | UACC-62 melanoma 13.8% | LOX IMVI melanoma 12.3% | SK-MEL-28 melanoma 33.9%

CCN(CC)c1ccc(/C=N/NC(=O)Cc2ccc(Nc3ccnc(C(F)(F)F)c3)cc2)c(O)c1
inactive: HCT-15 colon 33.2% | HT29 colon 33.1% | SNB-19 CNS 30.9% | U251 CNS 25.7% | PC-3 prostate 53.3% | SK-MEL-5 melanoma 27.1% | UACC-62 melanoma 20.6% | SK-MEL-28 melanoma 31.7%
active: SNB-75 CNS 5.89% | LOX IMVI melanoma 6.64%

C#Cc1cccc(Nc2nc(C)nc3cc(NC(=O)CCl)ccc23)c1
active: HCT-15 colon -63.7% | HT29 colon -84% | SNB-75 CNS -94.7% | SNB-19 CNS -32.9% | U251 CNS -93.9% | PC-3 prostate -81.2% | SK-MEL-5 melanoma -94% | UACC-62 melanoma -46.5% | LOX IMVI melanoma -81.7% | SK-MEL-28 melanoma -81.9%

CCNc1nc(O)c(/C=C2\C=Nc3ncccc32)s1
inactive: HCT-15 colon 16%
active: HT29 colon 4.26% | SNB-75 CNS -71.8% | SNB-19 CNS 9.99% | U251 CNS -9.45% | PC-3 prostate 2.3% | SK-MEL-5 melanoma 9.15% | UACC-62 melanoma -16% | LOX IMVI melanoma 1.75% | SK-MEL-28 melanoma -17.2%

C=Cc1cnc(Nc2ccc(OC)cc2)nc1NCCCNC(=O)C1CCC1
inactive: HCT-15 colon 35.7% | SNB-19 CNS 57.5% | U251 CNS 29% | PC-3 prostate 64.2% | SK-MEL-5 melanoma 37.5% | UACC-62 melanoma 82.3% | LOX IMVI melanoma 20.4% | SK-MEL-28 melanoma 80.3%
active: HT29 colon 8.04% | SNB-75 CNS -5.11%

Cc1ccc(C)c(/C=C2\CN(C(=O)OC(C)(C)C)C/C(=C\c3cc(C)ccc3C)C2=O)c1
inactive: HCT-15 colon 19.4% | SNB-75 CNS 78.5% | SNB-19 CNS 59.9% | U251 CNS 15.9% | PC-3 prostate 46.6% | SK-MEL-5 melanoma 45% | UACC-62 melanoma 37.3% | SK-MEL-28 melanoma 41.3%
active: HT29 colon 9.93% | LOX IMVI melanoma 0.926%

COc1ccc(-c2cc(-c3ccccc3)nc(N3CCN(CCNc4ccnc5cc(Cl)ccc45)CC3)n2)cc1
inactive: SNB-75 CNS 83.6% | SNB-19 CNS 72.7% | PC-3 prostate 32.4% | UACC-62 melanoma 62.2%
active: HCT-15 colon -82% | HT29 colon -67.6% | U251 CNS 0.46% | SK-MEL-5 melanoma -98.6% | LOX IMVI melanoma -95.1% | SK-MEL-28 melanoma -93.1%

N=C(N)c1ccc(-c2ccc(-c3cc(Cl)cc(Cl)c3)s2)nc1
active: HCT-15 colon -7.35% | U251 CNS -36.1% | LOX IMVI melanoma -75.6%
inactive: HT29 colon 13.2% | SNB-75 CNS 105% | SNB-19 CNS 64.5% | PC-3 prostate 71.3% | SK-MEL-5 melanoma 94% | UACC-62 melanoma 95.2% | SK-MEL-28 melanoma 108%

Nc1ccc(-c2csc(-n3[nH]c(=O)ccc3=O)n2)cc1
inactive: HCT-15 colon 89.1% | HT29 colon 94.5% | SNB-75 CNS 99% | SNB-19 CNS 98.6% | U251 CNS 100% | PC-3 prostate 96.2% | UACC-62 melanoma 101% | LOX IMVI melanoma 102% | SK-MEL-28 melanoma 108%
active: SK-MEL-5 melanoma -99.6%

Cc1ccc(S(=O)(=O)Oc2ccc3sc4cccc(NCCN(C)C)c4c(=O)c3c2)cc1
active: HCT-15 colon -94.2% | HT29 colon -60.6% | SNB-75 CNS -92.9% | SNB-19 CNS -60% | U251 CNS -78.6% | PC-3 prostate -86.4% | SK-MEL-5 melanoma -99% | UACC-62 melanoma -98.2% | LOX IMVI melanoma -96.5% | SK-MEL-28 melanoma -92.4%

CCN1C(=O)N(CC)C2C1NN=c1s/c(=C3\C(=O)N(CCC(C)C)c4ccccc43)c(=O)n12 (stereo not given)
active: HT29 colon 4.19% | U251 CNS 8.16% | SK-MEL-5 melanoma 8.16%
inactive: HCT-15 colon 14.6% | SNB-75 CNS 21.6% | SNB-19 CNS 23.3% | PC-3 prostate 28.9% | UACC-62 melanoma 18.5% | LOX IMVI melanoma 19.2% | SK-MEL-28 melanoma 59.9%

C=C1C(=O)O[C@H]2[C@H]1CC/C(COC(=O)c1ccc(C(=O)O)s1)=C\CC[C@@]1(C)O[C@@H]21
active: HCT-15 colon 4.14% | HT29 colon 7.91% | UACC-62 melanoma 3.21% | LOX IMVI melanoma -55.2%
inactive: SNB-75 CNS 71.2% | SNB-19 CNS 48% | U251 CNS 22.4% | PC-3 prostate 18.1% | SK-MEL-5 melanoma 91.4% | SK-MEL-28 melanoma 11.7%

COc1ccc(/C=C/c2c(C(=O)/C=C/c3ccccc3)c(C)nc3ccccc23)cc1
inactive: SNB-75 CNS 29.4% | SNB-19 CNS 16.3% | PC-3 prostate 26.9% | SK-MEL-5 melanoma 21.2% | UACC-62 melanoma 19.1% | SK-MEL-28 melanoma 18.7%
active: HCT-15 colon -26.2% | HT29 colon 1.64% | U251 CNS -59.9% | LOX IMVI melanoma -82.3%

O=C(Nc1ncccc1OCc1ccccc1)NC1CCCCCC1
inactive: HCT-15 colon 80.7% | HT29 colon 74.6% | SNB-75 CNS 97.7% | SNB-19 CNS 97.9% | U251 CNS 96.2% | PC-3 prostate 48.1% | SK-MEL-5 melanoma 69.1% | UACC-62 melanoma 71.6% | LOX IMVI melanoma 90.6% | SK-MEL-28 melanoma 93.6%

Nc1nc2c(c3ncccc13)C(c1cccc(Cl)c1)Cc1ncccc1-2 (stereo not given)
inactive: HCT-15 colon 22.2% | SNB-75 CNS 32.5% | SNB-19 CNS 21.1% | U251 CNS 16% | PC-3 prostate 18.3% | SK-MEL-5 melanoma 29.3% | UACC-62 melanoma 22.1% | LOX IMVI melanoma 36.8% | SK-MEL-28 melanoma 63.9%
active: HT29 colon 2.28%

NC(=O)c1cnc(Nc2cccc(N)c2)nc1NCCCNC(=O)C1CCC1
inactive: HCT-15 colon 101% | HT29 colon 92.9% | SNB-75 CNS 53.8% | SNB-19 CNS 82.8% | U251 CNS 64.8% | PC-3 prostate 72.4% | SK-MEL-5 melanoma 84.6% | UACC-62 melanoma 70% | LOX IMVI melanoma 68.7% | SK-MEL-28 melanoma 92%

COc1ccc(C(=O)Cn2c(C(=O)c3ccc(Cl)cc3)nc3ccccc32)cc1
inactive: HCT-15 colon 33.6% | HT29 colon 51.2% | SNB-75 CNS 53.8% | SNB-19 CNS 74% | U251 CNS 65.3% | PC-3 prostate 68.9% | SK-MEL-5 melanoma 41.9% | UACC-62 melanoma 54.1% | LOX IMVI melanoma 74.8% | SK-MEL-28 melanoma 71.2%

CCCCCCCCCCCCCCCCCC1=NC(C)(C)CN1CC(C)O (stereo not given)
active: HT29 colon -4.49% | LOX IMVI melanoma -83.1%
inactive: HCT-15 colon 10.3% | SNB-75 CNS 97.8% | SNB-19 CNS 85.3% | U251 CNS 74% | PC-3 prostate 53.4% | SK-MEL-5 melanoma 100% | UACC-62 melanoma 105% | SK-MEL-28 melanoma 105%

COC(=O)c1ccc(NC(=O)Nc2ccc(C(=O)OC)cc2)cc1
inactive: HCT-15 colon 93% | HT29 colon 82.4% | SNB-75 CNS 113% | SNB-19 CNS 97.2% | U251 CNS 113% | PC-3 prostate 82% | SK-MEL-5 melanoma 102% | UACC-62 melanoma 82.3% | LOX IMVI melanoma 98.1% | SK-MEL-28 melanoma 102%

Ic1ccccc1I
inactive: HCT-15 colon 99.8% | HT29 colon 107% | SNB-75 CNS 88.3% | SNB-19 CNS 103% | U251 CNS 99% | PC-3 prostate 99.7% | SK-MEL-5 melanoma 102% | UACC-62 melanoma 97.3% | LOX IMVI melanoma 102% | SK-MEL-28 melanoma 108%
